{"source": "PubChem BioAssay AID651661", "about": "(Broad Institute, 2012)", "note": "The campaign covered roughly 350,000 compounds. About 2,300 (0.66%) were called active.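 Rule for the calls: active = mean inhibition of at least 50% after viability correction, with every replicate also passing that limit; inconclusive = mean reaches 50% but only one of two replicates passes; inactive = the rest.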 Only a selection was taken, and actives are over-represented in it overall."}
{"assay": "blockers of EWS/Fli transcriptional output – A673 cells, NR0B1 luciferase, luminescence, MLPCN library, primary screen (AID 651661);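 note: firefly luciferase signal divided by Alamar Blue viability fluorescence both relative to DMSO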", "conditions": "A673 NR0B1-luciferase reporter, viability-normalised; at 12.6 µM; hits give high values"}
{"smiles": "N#CCSc1nc(-c2ccccc2)nc2ccc(F)cc12", "inhibition": "19.1% (inactive)"}
{"smiles": "COc1ccc2c3c(n(C)c2c1)[C@H](CO)N(CC1CCOCC1)CC31CCN(C(C)=O)CC1", "inhibition": "0.574% (inactive)"}
{"smiles": "COc1ccc(NC(=O)C2Cc3c(-c4ccc(Cl)cc4)ccnc3O2)cc1", "note": "(centres undefined)", "inhibition": "-1.76% (inactive)"}
{"smiles": "COc1ccc(CNS(=O)(=O)c2cc(Br)ccc2Br)cc1", "inhibition": "-12% (inactive)"}
{"smiles": "C[C@@H]1CN([C@@H](C)CO)C(=O)Cc2cc(NC(=O)CCCN(C)C)ccc2O[C@@H]1CN(C)Cc1ccc(-c2ccccc2)cc1", "inhibition": "17.3% (inactive)"}
{"smiles": "COc1cccc(-n2c(=S)[nH]c3c(oc4ccccc43)c2=O)c1", "inhibition": "-11.6% (inactive)"}
{"smiles": "CCCN1CCN(CCCNC(=O)CN2C(=O)COc3ccccc32)CC1", "inhibition": "5.75% (inactive)"}
{"smiles": "CCC(=O)N1CC(=O)N2[C@@H](CO)[C@@H](c3ccc(C#CC4CCCC4)cc3)[C@@H]2C1", "inhibition": "9.48% (inactive)"}
{"smiles": "COc1ccccc1-c1cc(NC(C)=O)c2ncc(-c3ccc(F)cc3)n2c1", "inhibition": "13.6% (inactive)"}
{"smiles": "O=C(CCl)Nc1ccc(Sc2ccc(NC(=O)CCl)cc2)cc1", "inhibition": "66.1% (active)"}
{"smiles": "CC(=O)Nc1ccc(S(=O)(=O)Nc2ccc(-c3ccc4nnc(C)n4n3)cc2)cc1", "inhibition": "18.6% (inactive)"}
{"smiles": "O=C(C1CCC1)N1CCN(c2ccccc2)CC1", "inhibition": "-2.08% (inactive)"}
{"smiles": "O=C(C1CCOCC1)N1CC(=O)N2[C@H](CO)[C@H](c3ccc(C#Cc4cccc(F)c4)cc3)[C@H]2C1", "inhibition": "3.5% (inactive)"}
{"smiles": "COC(=O)C[C@@H]1CC[C@@H]2[C@H](COc3ccc(NC(=O)Nc4cccc(F)c4)cc3C(=O)N2C)O1", "inhibition": "33.6% (inactive)"}
{"smiles": "COCC#Cc1ccc([C@@H]2[C@H](CO)N3C(=O)CN(C(=O)C4CCC4)C[C@@H]23)cc1", "inhibition": "-1.21% (inactive)"}
{"smiles": "O=C1C=CC(=O)N1c1ccc(N2CCCCC2)cc1", "inhibition": "70% (active)"}
{"smiles": "Cc1cccc(-n2ncc3c(=O)[nH]c(SCC(=O)Nc4cc(C)on4)nc32)c1", "inhibition": "-9.98% (inactive)"}
{"smiles": "O=C(CSc1ncn[nH]1)Nc1ccc(Br)cc1Br", "inhibition": "-25.6% (inactive)"}
{"smiles": "O=C(C[C@H]1C[C@H]2c3cc(NC(=O)C4CCC4)ccc3O[C@H]2[C@@H](CO)O1)NCc1ccc(Cl)cc1", "inhibition": "-0.922% (inactive)"}
{"smiles": "CCCCCCCCn1c2c(c(=N)c3c1CCC3)CCCC2", "inhibition": "55.8% (active)"}
{"smiles": "NC(N)=Nc1nc(-c2ccccc2)c2cc(Cl)ccc2n1", "inhibition": "63.6% (active)"}
{"smiles": "CN1c2ccc(-c3cccc(F)c3)cc2[C@H]2[C@H](CCN2C(=O)c2cccc(F)c2)[C@H]1CO", "inhibition": "-3.71% (inactive)"}
{"smiles": "Cc1ccc(-c2nn(-c3ccccc3)cc2/C=C2\\SC(=S)N(CCCCCC(=O)O)C2=O)o1", "inhibition": "-10.8% (inactive)"}
{"smiles": "Cc1ccc(C)c(S(=O)(=O)N2CCN(C(=O)Nc3ccccc3)CC2)c1", "inhibition": "1.58% (inactive)"}
{"smiles": "COc1ccc(CNS(=O)(=O)c2cc(-c3cc(C)no3)ccc2C(C)C)cc1", "inhibition": "55.5% (active)"}
{"smiles": "Cc1cc(=O)c2ccc(NC(=O)c3ccccc3)cc2[nH]1", "inhibition": "9.56% (inactive)"}
{"smiles": "CC(OC(=O)c1ccc(Cl)cc1O)C(=O)NCCC1=CCCCC1", "note": "(centres undefined)", "inhibition": "1.44% (inactive)"}
{"smiles": "COc1ccc2c3c(n(C)c2c1)[C@H](CO)N(S(=O)(=O)c1ccc(C)cc1)CC31CN(C(=O)c2ccccn2)C1", "inhibition": "-3.69% (inactive)"}
{"smiles": "C[C@H]1CCCCO[C@@H](CN(C)Cc2ccc3c(c2)OCO3)[C@@H](C)CN([C@@H](C)CO)C(=O)c2cc(NC(=O)Nc3ccc(F)cc3)ccc2O1", "inhibition": "73.8% (active)"}
{"smiles": "COCC(=O)N1CC(=O)N2[C@H](CO)[C@@H](c3ccc(C#CC4CCCC4)cc3)[C@H]2C1", "inhibition": "-0.851% (inactive)"}
{"smiles": "Cc1ccc2[nH]c(=O)c(CC(=O)O)c(-c3ccccc3)c2c1", "inhibition": "-1.99% (inactive)"}
{"smiles": "COc1ccc(Cn2c(=S)[nH]c3cc(C(=O)N4CCCCC4)ccc3c2=O)cc1", "inhibition": "-2.4% (inactive)"}
{"smiles": "C#Cc1cc(N2CCN(C(=O)c3ccoc3)CC2)n2nc(-c3cccc(Cl)c3)cc2n1", "inhibition": "53% (active)"}
{"smiles": "C[C@@H]1CN([C@@H](C)CO)C(=O)CCCn2cc(nn2)CO[C@@H]1CN(C)Cc1cccc(O)c1", "inhibition": "8.82% (inactive)"}
{"smiles": "CO[C@@H]1CN(C)C(=O)c2cc(NC(=O)C3CC3)ccc2OC[C@@H](C)N(C(=O)c2ccncc2)C[C@H]1C", "inhibition": "2.15% (inactive)"}
{"smiles": "C[C@H](O)C#Cc1ccc2c(c1)O[C@@H](CN(C)CC1CCCC1)[C@H](C)CN([C@@H](C)CO)S2(=O)=O", "inhibition": "-1.43% (inactive)"}
{"smiles": "COc1ccc(CN(C)C[C@@H]2OCCCC[C@@H](C)Oc3ccc(NS(=O)(=O)c4ccc(C)cc4)cc3C(=O)N([C@@H](C)CO)C[C@H]2C)cc1", "inhibition": "-18.8% (inactive)"}
{"smiles": "CCn1c(C(O)c2cc(OC)ccc2OC)nc2ccccc21", "note": "(centres undefined)", "inhibition": "-24.1% (inactive)"}
{"smiles": "COCC(=O)Nc1ccc2c(c1)C(=O)N(C)[C@@H]1CC[C@H](CC(=O)NCCc3ccccc3)O[C@@H]1CO2", "inhibition": "6.92% (inactive)"}
{"smiles": "COc1ccc(C#Cc2ccc([C@H]3[C@@H](CO)N4CCCCN(C(=O)Nc5ccccc5)C[C@H]34)cc2)cc1", "inhibition": "17.2% (inactive)"}
{"smiles": "O=C1/C(=C/c2ccc(F)cc2)SC(=S)N1CCCC(=O)N1CCCCC1CCO", "note": "(centres undefined)", "inhibition": "-2.88% (inactive)"}
{"smiles": "N#C[C@@H]1[C@H](c2ccc(C#Cc3cccc(F)c3)cc2)[C@@H](CO)N1C(=O)C1CCCC1", "inhibition": "59.3% (active)"}
{"smiles": "COC(=O)C1=C(C)N(Cc2ccc(C(F)(F)F)cc2)C(=NCc2ccccc2)NC1c1ccccc1C(F)(F)F", "note": "(centres undefined)", "inhibition": "25.1% (inactive)"}
{"smiles": "CC(=O)N1[C@H](CO)[C@H](c2ccc(-c3ccccc3)cc2)[C@H]1CNC(=O)NC(C)C", "inhibition": "0.423% (inactive)"}
{"smiles": "Oc1c(Cl)cc(Cl)c(Cl)c1Cc1c(O)c(Cl)cc(Cl)c1Cl", "inhibition": "50.1% (active)"}
{"smiles": "O=C(C[C@@H]1C[C@H]2c3cc(NC(=O)C4CCOCC4)ccc3O[C@H]2[C@@H](CO)O1)NCCN1CCCCC1", "inhibition": "-1.07% (inactive)"}
{"smiles": "COc1ccc2c3c(n(C)c2c1)[C@@H](CO)N(C(=O)c1ccccn1)CC31CN(C)C1", "inhibition": "2.95% (inactive)"}
{"smiles": "CN(c1ccc2nc3ccccc3c(=O)n2n1)C1CCCCC1", "inhibition": "84.9% (active)"}
{"smiles": "C[C@H]1CN([C@@H](C)CO)C(=O)c2cc(/C=C/c3ccccc3)cnc2O[C@@H]1CN(C)C(=O)NC1CCCCC1", "inhibition": "-13.4% (inactive)"}
{"smiles": "COc1cccc(-c2ccc3c(c2)[C@@H]2[C@@H](CCN2C(=O)CN2CCOCC2)[C@H](CO)N3)c1", "inhibition": "-6.11% (inactive)"}
{"smiles": "CO[C@H]1CN(C)C(=O)c2cc(NC(=O)c3cnccn3)ccc2OC[C@@H](C)N(CC2CC2)C[C@@H]1C", "inhibition": "-6.87% (inactive)"}
{"smiles": "O=C(C[C@H]1C[C@H]2c3cc(NC(=O)c4ccc5c(c4)OCO5)ccc3O[C@H]2[C@@H](CO)O1)NCc1cccc(F)c1", "inhibition": "-0.435% (inactive)"}
{"smiles": "COCC(=O)Nc1ccc2c(c1)OC[C@H](C)N(Cc1ccccc1)C[C@H](C)[C@@H](OC)CN(C)C2=O", "inhibition": "20.9% (inactive)"}
{"smiles": "CNC(=O)C[C@H]1CC[C@H]2[C@H](COc3ccc(NC(=O)Nc4cccc(C)c4)cc3C(=O)N2C)O1", "inhibition": "-11.4% (inactive)"}
{"smiles": "CCC(=O)N(C)C[C@H]1Oc2cc(-c3ccccc3F)ccc2S(=O)(=O)N([C@H](C)CO)C[C@@H]1C", "inhibition": "1.15% (inactive)"}
{"smiles": "CC(C)C#Cc1ccc([C@H]2[C@@H](CO)N3CCCCN(C(=O)Nc4ccccc4)C[C@H]23)cc1", "inhibition": "1.61% (inactive)"}
{"smiles": "C[C@H]1CN([C@@H](C)CO)C(=O)c2ccccc2-c2ccccc2CO[C@@H]1CN(C)C(=O)CCN(C)C", "inhibition": "2.93% (inactive)"}
{"smiles": "COC(=O)C[C@@H]1CC[C@@H]2[C@H](COc3ccc(NC(=O)c4cccc(F)c4)cc3C(=O)N2C)O1", "inhibition": "61.7% (active)"}
{"smiles": "C[C@H]1CN([C@@H](C)CO)S(=O)(=O)c2ccc(C#Cc3ccncc3)cc2O[C@@H]1CN(C)C(=O)Nc1ccc2c(c1)OCO2", "inhibition": "55.5% (active)"}
{"smiles": "O=C(Nc1ccc(Cl)cc1)C1Cc2c(-c3ccc4c(c3)OCO4)ccnc2O1", "note": "(centres undefined)", "inhibition": "8.69% (inactive)"}
{"smiles": "CCOc1ccccc1N1CCN(C(=O)c2ccc3[nH]c(C)c(C)c3c2)CC1", "inhibition": "55.9% (active)"}
{"smiles": "COc1cccc(-c2cnc3c(NC(C)=O)cc(-c4cc(F)ccc4OC)cn23)c1", "inhibition": "41.5% (inactive)"}
{"smiles": "COc1cccc(NC(=O)C[C@H]2CC[C@@H]3[C@H](COc4ccc(NC(C)=O)cc4C(=O)N3C)O2)c1", "inhibition": "-0.492% (inactive)"}
{"smiles": "COc1ccc(/C=C2\\SC(=S)N(CCCC(=O)NC3CCCC3)C2=O)cc1OC", "inhibition": "55.1% (active)"}
{"smiles": "CCOc1ccc(C(=O)NC(=S)Nc2ccc(N3CCOCC3)c(Cl)c2)cc1[N+](=O)[O-]", "inhibition": "72% (active)"}
{"smiles": "CCCC(=O)Nc1nc2ccc(NC(=O)c3c(F)c(F)c(OC)c(F)c3F)cc2s1", "inhibition": "57.7% (active)"}
{"smiles": "CC(C)CN(C[C@@H]1N[C@@H](CO)[C@H]1c1ccccc1)C(=O)CN(C)C", "inhibition": "4.89% (inactive)"}
{"smiles": "C[C@H](CO)N1C[C@H](C)[C@H](CN(C)C(=O)Nc2ccc3c(c2)OCO3)Oc2cc(C#Cc3ccncc3)ccc2S1(=O)=O", "inhibition": "22.2% (inactive)"}
{"smiles": "COc1ccc(OC)c(Cc2nnc(CCC(=O)NC3CCCC3)o2)c1", "inhibition": "-17.8% (inactive)"}
{"smiles": "CC(C)OCCCNC(=O)CN1C(=O)/C(=C/c2ccccc2F)Oc2ccccc21", "inhibition": "-9.7% (inactive)"}
{"smiles": "O=C(C[C@@H]1CC[C@H](NC(=O)C2CC2)[C@H](CO)O1)NCc1ccccc1Cl", "inhibition": "-4.63% (inactive)"}
{"smiles": "Cn1cnc(S(=O)(=O)N[C@H]2C=C[C@H](CC(=O)NCC3CCCCC3)O[C@@H]2CO)c1", "inhibition": "-0.245% (inactive)"}
{"smiles": "COc1ccc(NC(=O)CCCC(=O)c2ccccc2)cc1", "inhibition": "10.3% (inactive)"}
{"smiles": "C[C@H](CO)N1C[C@H](C)[C@H](CN(C)Cc2ccc(C(=O)Nc3ccccc3N)cc2)Oc2ccc(NS(C)(=O)=O)cc2C1=O", "inhibition": "27% (inactive)"}
